Sampled rows, rich in hits. Any-hit rate of the full collection: about 3.1%.
HIF-2a inh: inhibitors of HIF-2a; inhibition, % at 18.8 µM; AID 624352; 360,000 tested, 0.72% active; 786-0 RCC cells HIF-2a reporter, luciferase luminescence, overnight;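 active means inhibition of the luminescence signal of 40% or more relative to plate controls, in a single-dose primary screen at 18.75 µM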
Peg3 promoter: inhibitors of Peg3 promoter. 360,000 tested, 1.7% active. HeLa PEG-Prom luciferase reporter, luminescence, overnight. inhibition, % at 20 µM;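 active means inhibition of at least 50% at 20 µM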
KKLEB cytotox: reduces viability of KKLEB cystic fibrosis airway cells | KKLEB CF airway cells viability, ATPlite luminescence, overnight; hits give low values; cells stimulated with P. aeruginosa culture filtrate | activity change (cytotoxicity), % at 5 µM | 360,000 tested, 0.36% active | AID 602141;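 active means corrected activity change at or below -50% at 5 µM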
PPC-1+TRAIL kill: PPC-1 cancer cell killing with TRAIL present; PPC-1 cells + TRAIL, ATPLite viability luminescence; cell killing (% activity), % at 4 µM or 5 µM; 220,000 tested, 0.41% active; AID 1443;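 active means cell killing above 50% in the first pass at 4 µM, then a duplicate retest at 5 µM averaging 50% or more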
TRAIL sens C8: caspase-8 TRAIL sensitization; NB7+C8 cells + TRAIL, ATPlite viability luminescence; inhibition (viability loss, TRAIL sensitization), % at 10 µM; 360,000 tested, 1% active;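 active means compounds causing at least 50% loss of cell viability in the single-dose screen, relative to plate controls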
CF NFkB inh: inhibitors of cystic fibrosis induced NF-kB; KKLEB NF-kB-GFP reporter, PAF-induced, GFP fluorescence overnight; inhibition, % at 5 µM; 360,000 tested, 0.86% active; AID 588850;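 active means at least 50% inhibition at 5 µM, scaled per plate between neutral and stimulator controls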;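 further: PAF is a Pseudomonas aeruginosa culture filtrate used as stimulus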
Of the large screens only hits and unclear results are named; the others gave an inactive call.

O=C(NC1CCCCC1)c1nc(-c2c(F)cccc2F)oc1-c1ccccc1	none (no result: Peg3 promoter, KKLEB cytotox, PPC-1+TRAIL kill, CF NFkB inh)
N#C/C(=C\c1ccccc1[N+](=O)[O-])C(=O)NC1CCCCC1	none
O=C(NCCOc1ccccc1)C1Nc2ccc(C(F)(F)F)cc2C2c3ccccc3CC12 (stereo not drawn)	none (no result: PPC-1+TRAIL kill)
CN(Cc1ccccc1)c1ccc(C(CC(N)=O)NC(=O)c2ccccc2)cc1[N+](=O)[O-] (stereo not drawn)	none (no result: PPC-1+TRAIL kill)
Cc1nc(NC(=O)c2cc3ccccc3o2)sc1C	TRAIL sens C8 53.9 (no result: PPC-1+TRAIL kill)
CCCCCCCCCCCCCCCCCCNc1ccn(C2OC(COP(=O)(O)OCC3OC(n4cc(F)c(=O)[nH]c4=O)CC3O)C(O)C2O)c(=O)n1 (stereo not drawn)	none (no result: PPC-1+TRAIL kill)
Cc1nc(NC(=S)NC(=O)c2ccccc2)sc1C	TRAIL sens C8 62.6
O=C(Nc1ccc(F)cc1)NC1(C(=O)NCc2ccco2)CCCCC1	KKLEB cytotox -79
CC(=O)c1sc2nc(-c3cccs3)ccc2c1N	none
COc1ccc2nc(SC)c(C#N)cc2c1	none
Nn1c(COc2ccccc2F)nnc1SCC(=O)NC1CCCCC1	none (no result: PPC-1+TRAIL kill)
CCOC(=O)Cc1ccc(NC(=O)c2ccccc2Br)cc1	none
CC(C)c1nc(SCc2c(F)cccc2Cl)c2c(=O)n(C)c(=O)n(C)c2n1	Peg3 promoter 63
Cc1cc(C)c(C(=O)/C=C/c2ccc3c(c2)OCO3)c(=O)[nH]1	none
COC(=O)c1sc(NC(=S)NC(=O)c2cccc(C)c2)nc1C	TRAIL sens C8 50.6
CCCCN1CC(C)(C)[C@H](CC(=O)NC)C1=O	none (no result: PPC-1+TRAIL kill)
CC(C)n1cnc2c(NCc3ccc(S(N)(=O)=O)cc3)nc(NCc3ccc(S(N)(=O)=O)cc3)nc21	none
CC(C)c1ccc2c(c1)C(N1CCN(C)CC1)Cc1cccnc1S2 (stereo not drawn)	none (no result: PPC-1+TRAIL kill)
CCn1cc(C(=O)NCC(OC)OC)c(=O)c2cc(S(=O)(=O)N3CCC(C)CC3)ccc21	TRAIL sens C8 65.2 (no result: PPC-1+TRAIL kill)
Oc1ccc(/C=N/Nc2nn3cnnc3c3ccccc23)cc1	TRAIL sens C8 63
O=C(NC(=S)Nc1ccc(Br)cn1)c1cccs1	TRAIL sens C8 65.3
O=C(Cc1csc(Nc2nc(=S)[nH]c3ccccc23)n1)N1CCN(c2cccc(Cl)c2)CC1	Peg3 promoter 82
Oc1ccc(C[C@@H](CN2CCCC2CN2C(=S)NC[C@@H]2Cc2ccccc2)N2C[C@H](Cc3ccccc3)N(CC3CCCCC3)C2=S)cc1 (stereo partly drawn)	none (no result: Peg3 promoter, KKLEB cytotox, PPC-1+TRAIL kill, CF NFkB inh)
Cc1nn(-c2ccccc2)c(N2CCCC2)c1/C=N/NC(=O)c1cc(-c2ccccn2)nc2ccccc12	Peg3 promoter 57
CN1CCN(CCCNC(=O)c2ccc(/C=C3\Sc4ccccc4N(Cc4ccccc4F)C3=O)cc2)CC1	Peg3 promoter 74
CC(C)Nc1ncnc2c1cnn2-c1ccc(Cl)cc1	TRAIL sens C8 57
CCn1nc(C)c(CN2CCC(C(=O)Nc3cccc(-c4cccc(Cl)c4)c3)CC2)c1C	Peg3 promoter 68 (no result: PPC-1+TRAIL kill)
Cc1cc(OCC(=O)Nc2ccc3oc(-c4ccncc4)nc3c2)ccc1Cl	Peg3 promoter 53
Cc1cc(-c2csc3nc[nH]c(=S)c23)cc(C)c1C	TRAIL sens C8 60
Cc1cc(/C=C2\SC(=S)N(C)C2=O)c(C)n1-c1ccccc1O	none (no result: PPC-1+TRAIL kill)
CC(C)CC1C(=O)N(Cc2cn(CCC3OCCCO3)nn2)CCS(=O)(=O)N1Cc1ccc(-c2ccc(Cl)c(Cl)c2)cc1 (stereo not drawn)	Peg3 promoter 56 (no result: PPC-1+TRAIL kill)
COc1cc(CNCCNC(=O)c2nonc2N)ccc1OCc1ccc(Cl)cc1	Peg3 promoter 88
O=C(Nc1ccc(Cl)cc1)C1Cc2c(-c3cccc(F)c3)ccnc2O1 (stereo not drawn)	none (no result: PPC-1+TRAIL kill)
CC1=CC(C)(C)Nc2ccc(OC(=O)C(Cc3ccccc3)N3C(=O)c4ccccc4C3=O)cc21 (stereo not drawn)	HIF-2a inh 81
CC(C)CC1C(=O)N(Cc2cn(CCC3OCCO3)nn2)CCS(=O)(=O)N1Cc1ccc(-c2cccc(CO)c2)cc1 (stereo not drawn)	none (no result: PPC-1+TRAIL kill)
CN=c1scc(-c2ccc(F)cc2)n1/N=C/c1ccc(O)c(O)c1	TRAIL sens C8 74.0
O=C(CN1CCN(Cc2ccccc2)CC1)N=Nc1c(O)[nH]c2ccccc12	Peg3 promoter 52
CN1C(=O)N(CC(=O)Nc2ccc3c(c2)OCO3)C(=O)C12CCCCC2	none (no result: PPC-1+TRAIL kill)
Cc1ccc(NC(=O)c2cc(-c3ccccc3)nn2-c2ccccc2)cc1	none
c1ccc(CN2CCC3CC2c2cc(N4CCCCC4)ccc23)cc1 (stereo not drawn)	none (no result: PPC-1+TRAIL kill)
CC(C)Oc1ccc(C(CCNCc2ccc(O)cc2)c2ccccc2)cc1 (stereo not drawn)	Peg3 promoter 106 (no result: PPC-1+TRAIL kill)
COc1ccccc1OCCn1cc(/C=C(\C#N)C(=O)NCc2ccco2)c2ccccc21	none
CCOC(=O)c1cccc2c1-c1ccccc1/C2=N/O	CF NFkB inh 86
COc1ccc(-c2oc3ncnc(NCCCN(C)C)c3c2-c2ccc(OC)cc2)cc1	Peg3 promoter 104.3 (no result: PPC-1+TRAIL kill)
O=C1C(C2=C(O)c3ccccc3C2=O)=Nc2ccccc21	TRAIL sens C8 88.6
COc1ccc(CCNC(=O)c2nnn(-c3ccc4c(c3)OCCO4)c2N)cc1OC	HIF-2a inh 51.2
CCCc1ccc(S(=O)(=O)NCc2nnc(SC)n2C)cc1	none (no result: PPC-1+TRAIL kill)
COC(=O)c1sc(NC(=S)NC(=O)c2ccccc2F)nc1C	none
CCCCCCCC(=O)Nc1cc(C(=O)NCCC)ccc1N1CCC2(CC1)CC(c1ccccc1)=NO2	none (no result: PPC-1+TRAIL kill)
CC(=O)c1c(C)[nH]c(C(=O)Nc2nc(-c3ccc(-c4ccccc4)cc3)cs2)c1C	Peg3 promoter 103, CF NFkB inh 78
COc1ccc(/C(N)=N/OC(=O)CC2CCCCC2)cc1OC	TRAIL sens C8 73 (no result: PPC-1+TRAIL kill)
COc1ccccc1C/C(N)=N/OC(=O)c1ccc(C)c([N+](=O)[O-])c1	TRAIL sens C8 55
CCNC(=O)C1(C)CCN(C(=O)c2c(F)cccc2F)C1 (stereo not drawn)	none (no result: PPC-1+TRAIL kill)
COc1ccc(C(CCNCc2ccc(N(C)C)cc2)c2ccccc2)cc1 (stereo not drawn)	Peg3 promoter 107 (no result: PPC-1+TRAIL kill)
CCCCC(CC)CO (stereo not drawn)	Peg3 promoter 110 (no result: PPC-1+TRAIL kill)
CN(CC(=O)Nc1ccc(Cl)cc1)C(=O)CCC1CCCC1	none (no result: PPC-1+TRAIL kill)
CN1CCc2cc3c(c4c2[C@H]1[C@H](O)c1ccccc1-4)OCO3	Peg3 promoter 66
CSc1ccc2c(c1)C(N1CCN(C)CC1)Cc1ccc(F)cc1S2 (stereo not drawn)	Peg3 promoter 115 (no result: PPC-1+TRAIL kill)
COc1ccc2c(c1)CC(N1CCN(C)CC1)c1cc(OC)ccc1S2 (stereo not drawn)	Peg3 promoter 69 (no result: PPC-1+TRAIL kill)
OCc1cn(-c2ccccc2)nc1-c1ccc(-c2nn(-c3ccccc3)cc2CO)cc1	none

Screening results: PubChem, Sanford-Burnham Center for Chemical Genomics
